# Records with an inconclusive call do not appear. Active and inactive are the calls of the source. Unless noted, the call rests on the fitted dose curve.
# Assays:
# [1] = molecular target: Estrogen receptor (Homo sapiens) (UniProt P03372); assay: qHTS assay for small molecule antagonists of estrogen receptor alpha signaling (AID 588513; active means well fitted curve in the direction sought with a large enough effect in the signal ratio, with a control signal flat, not every such curve was filed as active; the % refers to the signal ratio; further: potency means the concentration at half of the fitted maximal effect)
# Chain of Estrogen receptor (Homo sapiens) (P03372 whole entry, looked up): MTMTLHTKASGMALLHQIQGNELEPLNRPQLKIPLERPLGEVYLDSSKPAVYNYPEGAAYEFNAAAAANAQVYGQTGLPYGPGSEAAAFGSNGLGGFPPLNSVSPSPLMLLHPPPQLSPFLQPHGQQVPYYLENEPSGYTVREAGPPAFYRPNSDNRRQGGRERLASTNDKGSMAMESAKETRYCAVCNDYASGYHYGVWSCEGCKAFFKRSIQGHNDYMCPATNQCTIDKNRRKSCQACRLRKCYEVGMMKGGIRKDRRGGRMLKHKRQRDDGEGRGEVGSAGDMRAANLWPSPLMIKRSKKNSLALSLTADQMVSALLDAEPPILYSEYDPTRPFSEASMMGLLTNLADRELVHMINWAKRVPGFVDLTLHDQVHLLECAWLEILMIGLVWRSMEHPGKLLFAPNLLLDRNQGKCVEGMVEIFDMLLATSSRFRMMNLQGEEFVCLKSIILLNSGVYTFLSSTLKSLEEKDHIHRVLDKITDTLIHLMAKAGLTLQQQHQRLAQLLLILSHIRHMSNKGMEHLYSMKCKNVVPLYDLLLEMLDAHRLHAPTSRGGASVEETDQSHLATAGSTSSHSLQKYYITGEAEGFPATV
# In short: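 ER-alpha-UAS-bla GripTite HEK 293 cells in 2% charcoal/dextran-treated FBS medium; compounds titrated (1:2, duplicate), then stimulated with 0.5 nM 17-beta-estradiol for 18 h at 37C. CCF4 beta-lactamase fluorescence; Hill-fit IC50 and efficacy.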
# [2] = molecular target: Peroxisome proliferator-activated receptor delta (Homo sapiens) (UniProt Q03181); assay: qHTS assay for small molecule agonists of peroxisome proliferator-activated receptor delta signaling (AID 588534);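 further: 0% = DMSO basal wells and 100% = positive control agonist at 10 µM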
# Chain of Peroxisome proliferator-activated receptor delta (Homo sapiens) (Q03181 whole entry, looked up): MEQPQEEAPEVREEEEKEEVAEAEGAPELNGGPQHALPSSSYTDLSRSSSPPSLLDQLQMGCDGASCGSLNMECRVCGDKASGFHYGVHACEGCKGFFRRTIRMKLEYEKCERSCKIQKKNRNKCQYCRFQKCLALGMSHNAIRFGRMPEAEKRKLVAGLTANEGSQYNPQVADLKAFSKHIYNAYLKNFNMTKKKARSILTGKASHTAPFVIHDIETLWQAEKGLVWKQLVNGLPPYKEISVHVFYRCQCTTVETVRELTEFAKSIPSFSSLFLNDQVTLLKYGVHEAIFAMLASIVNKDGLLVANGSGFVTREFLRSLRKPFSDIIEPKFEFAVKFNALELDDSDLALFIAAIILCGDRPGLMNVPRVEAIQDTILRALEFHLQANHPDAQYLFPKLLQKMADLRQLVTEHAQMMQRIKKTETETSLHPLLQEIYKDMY
# In short: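 Fluorescence from CCF4 substrate cleavage by beta-lactamase reporter, read 2 hrs at RT, measured agonist activity. Compounds were tested with 18 hrs exposure at 37 C. Concentration-response data fitted to Hill equation.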
# [3] = molecular target: Vitamin D3 receptor (Homo sapiens) (UniProt P11473); assay: qHTS assay for small molecule agonists of vitamin D receptor signaling (AID 588543);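 further: 0% = DMSO basal and 100% = reference agonist control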
# Chain of Vitamin D3 receptor (Homo sapiens) (P11473 whole entry, looked up): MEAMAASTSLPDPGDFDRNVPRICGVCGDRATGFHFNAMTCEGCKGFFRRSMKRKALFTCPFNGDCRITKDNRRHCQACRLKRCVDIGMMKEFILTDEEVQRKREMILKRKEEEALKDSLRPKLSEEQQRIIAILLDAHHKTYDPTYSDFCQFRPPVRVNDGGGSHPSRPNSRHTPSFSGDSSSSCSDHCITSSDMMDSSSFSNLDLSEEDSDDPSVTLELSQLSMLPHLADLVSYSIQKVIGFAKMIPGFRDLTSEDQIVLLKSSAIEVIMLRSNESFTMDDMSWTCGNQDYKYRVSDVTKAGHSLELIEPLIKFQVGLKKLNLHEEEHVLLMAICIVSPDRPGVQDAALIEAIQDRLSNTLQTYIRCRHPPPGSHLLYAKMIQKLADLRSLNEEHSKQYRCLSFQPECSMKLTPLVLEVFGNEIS
# In short: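 VDR-UAS-bla HEK293T cells, 2000/well, 2% charcoal-stripped FBS; compound titration 16 h at 37 C; CCF4 beta-lactamase ratio read. Normalized to 50 nM 1-alpha,25-dihydroxyvitamin D3 (100%) and DMSO; Hill fit gives EC50, efficacy.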
# [4] = qHTS assay for small molecule antagonists of retinoid X receptor alpha signaling (AID 588546; active means well fitted inhibition curve with a large enough effect in the signal ratio, with a control signal flat, not every such curve was filed as active; the % refers to the signal ratio; further: potency means the concentration at half of the fitted maximal effect;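 on max response: cells stimulated with 9-cis-retinoic acid as agonist; on the % scale 0 is the no-effect control and ±100 the full control effect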); conditions: HEK293T RXRa-UAS-bla, beta-lactamase ratio, antagonist mode; measured here: W530 green channel, cytotoxicity proxy
# In short: (§1)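 Beta-lactamase reporter inhibition, read as CCF4 fluorescence ratio (ex 405, em 460/530 nm) after 2 h at RT. HEK293T UAS-bla cells, 2500/well, were stimulated with 9-cis-RA at 500 or 100 nM final alongside test compound for 18 h at 37 C.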
# [5] = molecular target: Retinoic acid receptor RXR-alpha (Homo sapiens) (UniProt P19793); assay: as above; conditions: HEK293T RXRa-UAS-bla, beta-lactamase ratio, antagonist mode
# Chain of Retinoic acid receptor RXR-alpha (Homo sapiens) (P19793 whole entry, looked up): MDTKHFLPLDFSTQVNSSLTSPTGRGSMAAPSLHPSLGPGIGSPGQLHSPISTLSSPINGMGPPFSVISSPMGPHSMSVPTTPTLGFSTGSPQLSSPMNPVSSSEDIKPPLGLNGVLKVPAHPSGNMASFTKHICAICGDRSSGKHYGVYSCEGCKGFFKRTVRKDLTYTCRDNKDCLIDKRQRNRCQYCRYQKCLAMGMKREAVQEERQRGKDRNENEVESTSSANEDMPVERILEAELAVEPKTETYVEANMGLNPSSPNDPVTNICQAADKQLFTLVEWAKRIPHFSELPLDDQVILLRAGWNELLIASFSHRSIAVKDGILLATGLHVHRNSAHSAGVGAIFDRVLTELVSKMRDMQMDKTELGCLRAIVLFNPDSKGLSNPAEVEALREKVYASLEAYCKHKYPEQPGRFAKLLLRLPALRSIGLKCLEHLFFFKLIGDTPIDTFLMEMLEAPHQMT
# In short: as §1
# [6] = qHTS assay for small molecule activators of the p53 signaling pathway (AID 651743; active means well fitted activation curve with a large enough effect in the signal ratio, not every such curve was filed as active; the % refers to the signal ratio; further: potency means the concentration at half of the fitted maximal effect; on activation: series mostly up to about 92 µM; % of control where 0% means no effect); conditions: HCT-116 p53RE-bla, beta-lactamase FRET ratio, 16 h; activation: stronger effect = higher value
# In short: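 Cell-based beta-lactamase reporter (p53 response elements, HCT-116 background). After a 5-hour preincubation, cells received compound for 16 hours at 37 C; substrate development ran 2 hours at room temperature.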
# [7] = qHTS assay for environmental chemicals that activate the Aryl hydrocarbon Receptor (AhR) signaling pathway (AID 651777; active means well fitted curve in the direction sought with a large enough effect; an effect the other way counts as inactive or inconclusive; further: % of control where 0% means no effect; nearly all actives have a fitted effect of over 15% in size); conditions: 1A2-DRE human hepatoma cells, luciferase, 24 h; activation: stronger effect = higher value
# In short: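 Stable CYP1A2 promoter/DRE-luciferase human hepatoma line treated 24 hr; One-Glo luminescence, 30 min RT.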
# [8] = molecular target: Peroxisome proliferator-activated receptor alpha (Homo sapiens) (UniProt Q07869); assay: qHTS assay for small molecule agonists of the peroxisome proliferator-activated receptor alpha (PPARalpha) signaling pathway (AID 651778; active means well fitted curve in the direction sought with a large enough effect; an effect the other way counts as inactive or inconclusive; further: % of control where 0% means no effect); conditions: PathHunter PPARalpha complementation, chemiluminescence, 6 h; max response: stronger effect = higher value
# Chain of Peroxisome proliferator-activated receptor alpha (Homo sapiens) (Q07869 whole entry, looked up): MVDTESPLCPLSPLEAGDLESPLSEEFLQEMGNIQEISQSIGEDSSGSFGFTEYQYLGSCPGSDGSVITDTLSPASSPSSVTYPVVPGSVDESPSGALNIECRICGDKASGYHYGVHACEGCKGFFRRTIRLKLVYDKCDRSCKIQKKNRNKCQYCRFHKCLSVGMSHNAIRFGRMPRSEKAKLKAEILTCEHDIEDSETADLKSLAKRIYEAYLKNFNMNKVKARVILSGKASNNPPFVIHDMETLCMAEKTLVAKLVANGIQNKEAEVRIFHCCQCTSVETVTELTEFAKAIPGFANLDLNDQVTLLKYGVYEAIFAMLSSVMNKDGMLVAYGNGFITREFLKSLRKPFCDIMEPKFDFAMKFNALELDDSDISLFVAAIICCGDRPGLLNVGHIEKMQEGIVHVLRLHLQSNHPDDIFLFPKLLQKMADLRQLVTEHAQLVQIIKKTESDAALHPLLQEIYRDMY
# In short: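 Cells plated at 2,000/well and held overnight at 37 C, 5% CO2, then compound added by pin tool for 6 hr; after PathHunter detection reagent and 60 min at room temperature, chemiluminescence from enzyme complementation was read.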
# [9] = qHTS assay for small molecule agonists of the antioxidant response element (ARE) signaling pathway measured by Nrf2-dependant transcriptional activity (AID 720636; active means well fitted curve in the direction sought with a large enough effect in the repeat runs; an effect the other way counts as inactive or inconclusive;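 further: HepG2 cells with an ARE-driven luciferase reporter; % of control where 0% means no effect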)
# In short: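 Reporter gene assay, HepG2 ARE-luc: 16 hr compound, 37 C, 5% CO2; read-out luciferase luminescence.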
# [10] = qHTS assay for small molecule agonists of the antioxidant response element (ARE) signaling pathway measured by Nrf2-dependant transcriptional activity - cell viability counter screen (AID 720653; active means well fitted curve in the direction sought with a large enough effect in the repeat runs; an effect the other way counts as inactive or inconclusive; further: on the % scale 0 is the no-effect control and ±100 the full control effect); conditions: ARE-bla HepG2 viability, CellTiter-Glo ATP luminescence, 16 h; max response: stronger effect = lower value
# In short: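 ARE-bla HepG2 cells (2,000/well) rested 5 hrs at 37C/5% CO2, then exposed to compounds in DMSO for 16 hrs. Viability was read in the same wells as intracellular ATP by luminescence, 30 min at room temperature after reagent addition.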
# [11] = qHTS assay for cell viability of HEK293 cells (AID 743288; active means well fitted curve in the direction sought with a large enough effect; an effect the other way counts as inactive or inconclusive; further: on the % scale 0 is the no-effect control and ±100 the full control effect; nearly all actives have a fitted effect of over 50% in size); conditions: ATP luminescence (CellTiter-Glo), 18 h; max response: stronger effect = lower value
# In short: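 Parental HEK293 cells, 2,000 per well, preincubated at least 5 h at 37 C, then exposed to compounds in DMSO for 18 h at 37 C. Viability by CellTiter-Glo ATP luminescence after 30 min at room temperature.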
# [12] = molecular target: Estrogen receptor (Homo sapiens) (UniProt P03372); assay: qHTS assay for small molecule agonists of estrogen receptor alpha signaling (AID 588514);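 further: 0% = vehicle only and 100% = reference agonist; nearly all actives have a fitted effect of over 70% in size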
# In short: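 Cells were plated at 5000/well, incubated 4 hrs at 37 C, dosed with compound titration series, incubated 18 hrs at 37 C, loaded with CCF4 dye for 2 hrs at RT, then fluorescence was read.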
# [13] = molecular target: Peroxisome proliferator-activated receptor gamma (Homo sapiens) (UniProt P37231); assay: qHTS assay for small molecule agonists of peroxisome proliferator-activated receptor gamma signaling (AID 588536; active means well fitted curve in the direction sought with a large enough effect in the signal ratio, with a control signal flat, not every such curve was filed as active; the % refers to the signal ratio;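 further: 0% = DMSO basal wells and 100% = rosiglitazone at 2 µM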)
# Chain of Peroxisome proliferator-activated receptor gamma (Homo sapiens) (P37231 whole entry, looked up): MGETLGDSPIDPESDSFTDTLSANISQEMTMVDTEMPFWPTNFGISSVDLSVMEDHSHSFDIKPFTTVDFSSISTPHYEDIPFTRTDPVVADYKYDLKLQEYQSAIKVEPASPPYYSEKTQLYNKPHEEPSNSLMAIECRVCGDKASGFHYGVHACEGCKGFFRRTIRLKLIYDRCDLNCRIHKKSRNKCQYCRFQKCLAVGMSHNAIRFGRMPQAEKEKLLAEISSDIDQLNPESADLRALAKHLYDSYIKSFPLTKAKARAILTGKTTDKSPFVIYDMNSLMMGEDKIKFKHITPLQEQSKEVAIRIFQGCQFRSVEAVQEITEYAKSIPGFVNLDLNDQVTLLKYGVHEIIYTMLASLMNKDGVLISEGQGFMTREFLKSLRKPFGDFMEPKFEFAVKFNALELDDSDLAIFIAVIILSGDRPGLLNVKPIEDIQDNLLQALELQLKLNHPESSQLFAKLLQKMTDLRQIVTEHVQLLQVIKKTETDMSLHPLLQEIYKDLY
# In short: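 PPAR-gamma-UAS-bla HEK293 cells in medium with 1% charcoal/dextran-treated FBS were exposed to compounds for 16 h at 37 C. Beta-lactamase activity was read with CCF4 substrate (405 nm excitation, 460/530 nm emission).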
# [14] = molecular target: Thyroid hormone receptor beta (Homo sapiens) (UniProt P10828); assay: qHTS assay for small molecule agonists of thyroid hormone receptor beta signaling (AID 588545);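 further: 0% = DMSO only and 100% = 10 nM T3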
# Chain of Thyroid hormone receptor beta (Homo sapiens) (P10828 whole entry, looked up): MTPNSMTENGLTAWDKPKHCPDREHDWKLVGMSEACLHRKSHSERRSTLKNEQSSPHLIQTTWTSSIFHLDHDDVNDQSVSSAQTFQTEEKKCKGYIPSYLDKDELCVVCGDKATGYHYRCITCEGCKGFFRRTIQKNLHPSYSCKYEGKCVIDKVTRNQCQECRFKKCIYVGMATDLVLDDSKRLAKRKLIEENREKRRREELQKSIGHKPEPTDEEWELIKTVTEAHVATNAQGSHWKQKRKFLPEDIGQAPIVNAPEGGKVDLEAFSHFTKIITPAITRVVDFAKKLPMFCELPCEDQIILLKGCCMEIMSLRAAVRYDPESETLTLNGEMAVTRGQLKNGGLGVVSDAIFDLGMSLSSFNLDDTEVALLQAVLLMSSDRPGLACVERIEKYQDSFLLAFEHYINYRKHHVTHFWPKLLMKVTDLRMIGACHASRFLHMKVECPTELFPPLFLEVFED
# In short: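 Compounds were tested as agonists in TR-UAS-bla-GripTite HEK 293 cells. After 18 hrs at 37 C, CCF4 substrate was added and fluorescence read after 2 hrs at room temperature.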
# [15] = qHTS assay for cell viability of the p53RE-bla HCT-116 cell line (AID 743292; active means well fitted curve in the direction sought with a large enough effect; an effect the other way counts as inactive or inconclusive; further: on the % scale 0 is the no-effect control and ±100 the full control effect; nearly all actives have a fitted effect of over 55% in size)
# In short: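 Readout: CellTiter-Glo luminescence after 30 min RT. Treatment: compounds in DMSO, 16 h, 37 C. Cells: CellSensor p53RE-bla HCT-116, 4,000/well, preincubated 5 h.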
# [16] = molecular target: Nuclear receptor subfamily 1 group I member 2 (Rattus norvegicus) (UniProt Q9R1A7); assay: qHTS assay for small molecule activators of the rat pregnane X receptor (rPXR) signaling pathway (AID 651751; call rule not given here; further: 0% is about no effect); conditions: rPXR reporter cells, luciferase (One-Glo), 24 h
# Chain of Nuclear receptor subfamily 1 group I member 2 (Rattus norvegicus) (Q9R1A7 whole entry, looked up): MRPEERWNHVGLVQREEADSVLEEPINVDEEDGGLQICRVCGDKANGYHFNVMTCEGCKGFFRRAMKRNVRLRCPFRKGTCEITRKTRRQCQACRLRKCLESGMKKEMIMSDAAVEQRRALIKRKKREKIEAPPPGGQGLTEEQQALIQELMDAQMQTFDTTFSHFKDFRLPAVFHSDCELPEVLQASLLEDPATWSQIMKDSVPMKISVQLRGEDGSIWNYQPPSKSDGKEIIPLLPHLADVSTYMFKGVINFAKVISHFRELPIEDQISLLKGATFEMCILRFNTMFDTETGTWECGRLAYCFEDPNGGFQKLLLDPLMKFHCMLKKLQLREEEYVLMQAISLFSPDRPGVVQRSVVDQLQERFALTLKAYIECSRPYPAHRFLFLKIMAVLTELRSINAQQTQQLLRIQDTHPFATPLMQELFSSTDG
# [17] = molecular target: Vitamin D3 receptor (Homo sapiens) (UniProt P11473); assay: qHTS assay for small molecule antagonists of vitamin D receptor signaling (AID 588541);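 further: receptor activated by calcitriol during compound treatment; series mostly up to about 77 µM; on the % scale 0 is the no-effect control and ±100 the full control effect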
# In short: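 VDR-UAS-bla HEK293T cells (2000/well, 2% charcoal-stripped FBS) were treated with titrated compounds plus 1-alpha,25-dihydroxyvitamin D3 (50 nM or 3 nM final) for 16 h at 37 C. CCF4 beta-lactamase fluorescence was read; Hill fits gave IC50.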
# [18] = qHTS assay for small molecule activators of the nuclear factor-kappa B (NF-kB) signaling pathway (AID 651749; active means well fitted activation curve with a large enough effect in the signal ratio; the % refers to the signal ratio; further: series mostly up to about 77 µM; % of control where 0% means no effect); conditions: NF-kB-bla ME-180 cells, beta-lactamase FRET ratio, 16 h; activation: stronger effect = higher value
# In short: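 Screening used 2,000 ME-180 reporter cells per well exposed to pinned compound (23 nL) or DMSO; after 16 hr at 37C, beta-lactamase expression under NF-kB control was assessed through FRET.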
# [19] = qHTS assay for small molecule agonists of retinoid X receptor alpha signaling (AID 588544); conditions: HEK293T RXRa-UAS-bla, beta-lactamase reporter, 18 h; 530 nm emission;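 on activation: 0% = DMSO basal wells and 100% = reference agonist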
# [20] = molecular target: Retinoic acid receptor RXR-alpha (Homo sapiens) (UniProt P19793); assay: as above
compound,measurement,setting,value
CC1(c2ccc(Oc3ccccc3)cc2)OC(=O)N(Nc2ccccc2)C1=O (stereo not drawn),Potency,[1],15.8 µM [inhibitor] (active)
same,outcome,[2],inactive
same,outcome,[3],inactive
same,max response,[4],19.6%
same,Potency,[5],31.6 µM (active)
same,Potency,[6],5.01 µM (active)
same,activation,[7],4.76% (inactive)
same,max response,[8],11.6% (inactive)
same,Potency,[9],inactive
same,max response,[10],-28.5% (inactive)
same,max response,[11],-20.8% (inactive)
COc1cnc(OC)n2nc(NS(=O)(=O)c3c(OCC(F)F)cccc3C(F)(F)F)nc12,Potency,[1],inactive
same,Potency,[12],inactive
same,outcome,[2],inactive
same,Potency,[13],inactive
same,Potency,[14],inactive
same,max response,[4],8.71%
same,max response,[5],-13.9% (inactive)
same,activation,[6],1.45% (inactive)
same,activation,[7],0.743% (inactive)
same,max response,[8],-1.19% (inactive)
same,Potency,[9],inactive
same,max response,[10],-2.64% (inactive)
same,Potency,[15],inactive
same,max response,[16],-1.36% (inactive)
O=P(O)(O)CN(CP(=O)(O)O)CP(=O)(O)O,Potency,[1],inactive
same,outcome,[2],inactive
same,Potency,[13],inactive
same,Potency,[17],inactive
same,outcome,[3],inactive
same,max response,[4],-13.3%
same,max response,[5],-32% (inactive)
same,activation,[6],-5.96% (inactive)
same,activation,[18],0.3% (inactive)
same,activation,[7],0.682% (inactive)
same,max response,[8],4.68% (inactive)
same,Potency,[9],inactive
same,max response,[10],-0.727% (inactive)
same,max response,[11],-8.91% (inactive)
same,Potency,[15],inactive
same,max response,[16],-1.66% (inactive)
CCOP(=O)(OCC)OC(Cl)C(Cl)(Cl)Cl (stereo not drawn),Potency,[12],inactive
same,outcome,[2],inactive
same,outcome,[3],inactive
same,max response,[19],-5.65%
same,Potency,[20],inactive
same,Potency,[14],inactive
same,max response,[4],-13.7%
same,max response,[5],-17.2% (inactive)
same,activation,[6],-3.88% (inactive)
same,activation,[18],1.4% (inactive)
same,activation,[7],2.83% (inactive)
same,max response,[8],-2.65% (inactive)
same,Potency,[9],inactive
same,max response,[10],-17.4% (inactive)
same,Potency,[15],inactive
same,max response,[16],2.92% (inactive)
CC1=C(C(=O)Nc2ccccc2)SCCO1,Potency,[12],inactive
same,outcome,[2],inactive
same,Potency,[13],inactive
same,Potency,[17],inactive
same,outcome,[3],inactive
same,max response,[19],-2.97%
same,Potency,[20],inactive
same,Potency,[14],inactive
same,max response,[4],-5.88%
same,max response,[5],-6.74% (inactive)
same,activation,[6],1.21% (inactive)
same,max response,[8],-3.16% (inactive)
same,max response,[10],-4.21% (inactive)
same,max response,[11],-15.4% (inactive)
same,Potency,[15],inactive
COc1cc(OC)nc(NC(=O)NS(=O)(=O)c2ncccc2C(F)(F)F)n1,Potency,[12],inactive
same,Potency,[13],inactive
same,Potency,[17],inactive
same,max response,[19],-4.69%
same,Potency,[20],inactive
same,max response,[4],-9.13%
same,max response,[5],2.48% (inactive)
same,activation,[6],-1.26% (inactive)
same,activation,[18],-0.0953% (inactive)
same,activation,[7],1.17% (inactive)
same,max response,[8],-1.83% (inactive)
same,Potency,[9],inactive
same,max response,[10],-1.73% (inactive)
same,max response,[11],-6.81% (inactive)
same,Potency,[15],inactive
same,max response,[16],0.924% (inactive)

# From PubChem BioAssay (NCATS)
